Experimental data from PubChem BioAssay AID1159580 (chemical genetic matrix, 2015).
Among all 5,500 compounds or so, about 2,000 (36%) were called active. Not shown: some 18% with an inconclusive outcome. Rule as the data show it: active = normalized growth mostly below about 0.91 (no sharp cut-off); inconclusive = no clear call, values can overlap the other calls; inactive = mostly above about 0.92. The list shows a part of the results.

Assay: chemical genetic growth profiling, strain panel (AID 1159580);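 also: tested at 20 µM; growth read once vehicle control cultures reached saturation at 30 °C; 1 = growth at the plate median or of vehicle wells; lower values mean less growth of the strain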
Conditions: S. cerevisiae deletion strains, growth OD

Measured: normalized growth

CC1CC[C@]2(NC1)O[C@H]1CC3C4CC[C@H]5C[C@@H](O)CC[C@]5(C)C4CC[C@]3(C)[C@H]1[C@@H]2C (stereo partly specified)
inactive: locus YOL012C, strain htz1 0.203
active: locus YJR066W, strain TOR1, hits give low values 0.471 | locus YKL009W, strain mrt4, hits give low values 0.252 | locus YKL068W, hits give low values 0.135 | locus YKL085W, strain MDH1 (second series), hits give low values 0.0926 | locus YKL085W, strain MDH1, hits give low values 0.0926 | locus YKL160W, strain elf1, hits give low values 0.0907 | locus YKR001C, strain vps1, hits give low values 0.0755 | locus YKR026C, strain gcn3, hits give low values 0.223 | locus YKR091W, strain srl3, hits give low values 0.12 | locus YLL001W, strain dnm1, hits give low values 0.109 | locus YLL026W, hits give low values 0.0788 | locus YLL041C, strain sdh2, hits give low values 0.0915 | locus YLR027C, strain aat2, hits give low values 0.0814 | locus YLR039C, strain RIC1, hits give low values 0.229 | locus YLR058C, strain SHM2, hits give low values 0.0708 | locus YLR102C, strain apc9, hits give low values 0.0841 | locus YLR113W, strain HOG1, hits give low values 0.557 | locus YLR221C, strain rsa3, hits give low values 0.077 | locus YLR258W, strain gsy2, hits give low values 0.0908 | locus YLR262C, strain YPT6 (second series), hits give low values 0.323 | locus YLR268W, strain sec22, hits give low values 0.0945 | locus YLR320W, strain mms22, hits give low values 0.0887 | locus YLR330W, strain CHS5, hits give low values 0.0602 | locus YLR342W, strain FKS1 (second series), hits give low values 0.0855 | locus YLR342W, strain FKS1, hits give low values 0.0932 | locus YLR357W, strain rsc2, hits give low values 0.383 | locus YLR370C, strain arc18, hits give low values 0.0901 | locus YLR371W, strain rom2, hits give low values 0.0788 | locus YLR384C, strain iki3, hits give low values 0.213 | locus YLR418C, strain cdc73, hits give low values 0.141 | locus YML016C, strain PPZ1, hits give low values 0.0661 | locus YML032C, strain rad52, hits give low values 0.105 | locus YML120C, strain ndi1, hits give low values 0.0802 | locus YML124C, strain tub3, hits give low values 0.0853 | locus YMR058W, strain fet3, hits give low values 0.113 | locus YMR078C, strain ctf18, hits give low values 0.0791 | locus YMR125W, strain sto1, hits give low values 0.102 | locus YMR129W, hits give low values 0.0908 | locus YMR205C, strain PFK2, hits give low values 0.124 | locus YMR223W, strain ubp8, hits give low values 0.0843 | locus YMR231W, strain pep5, hits give low values 0.106 | locus YMR263W, strain SAP30, hits give low values 0.0847 | locus YMR307W, strain GAS1, hits give low values 0.145 | locus YNL067W, strain RPL9B, hits give low values 0.0797 | locus YNL071W, strain lat1, hits give low values 0.0674 | locus YNL183C, strain NPR1, hits give low values 0.561 | locus YNL209W, strain ssb2, hits give low values 0.383 | locus YNL233W, strain BNI4, hits give low values 0.0735 | locus YNL248C, strain rpa49, hits give low values 0.101 | locus YNL250W, strain rad50, hits give low values 0.104 | locus YNL271C, strain bni1, hits give low values 0.103 | locus YNL298W, strain CLA4, hits give low values 0.081 | locus YNL307C, strain MCK1, hits give low values 0.0717 | locus YNL322C, strain KRE1 (second series), hits give low values 0.131 | locus YNL322C, strain KRE1, hits give low values 0.0664 | locus YNR049C, strain mso1, hits give low values 0.0984 | locus YNR052C, strain pop2, hits give low values 0.103 | locus YOL006C, strain TOP1, hits give low values 0.15 | locus YOL147C, strain pex11, hits give low values 0.0685 | locus YOR001W, strain rrp6, hits give low values 0.105 | locus YOR061W, strain CKA2, hits give low values 0.117 | locus YOR069W, strain VPS5, hits give low values 0.0792 | locus YOR070C, strain gyp1, hits give low values 0.0794 | locus YOR080W, strain dia2, hits give low values 0.111 | locus YOR083W, strain WHI5, hits give low values 0.198 | locus YOR106W, strain vam3, hits give low values 0.143 | locus YOR136W, strain idh2, hits give low values 0.0918 | locus YOR144C, strain elg1, hits give low values 0.0753 | locus YOR184W, strain ser1, hits give low values 0.0768 | locus YOR231W, strain MKK1, hits give low values 0.573 | locus YOR265W, strain rbl2, hits give low values 0.106 | locus YOR270C, strain vph1, hits give low values 0.111 | locus YOR290C, strain snf2, hits give low values 0.108 | locus YOR316C, strain cot1, hits give low values 0.0772 | locus YPL051W, strain arl3, hits give low values 0.182 | locus YPL078C, strain atp4, hits give low values 0.0844 | locus YPL106C, strain sse1, hits give low values 0.175 | locus YPL240C, strain hsp82, hits give low values 0.084 | locus YPL241C, strain CIN2, hits give low values 0.0689 | locus YPL256C, strain CLN2, hits give low values 0.604 | locus YPR119W, strain clb2, hits give low values 0.0896 | locus YPR141C, strain kar3, hits give low values 0.176 | locus YPR163C, strain tif3, hits give low values 0.0892 | locus YPR167C, strain met16, hits give low values 0.0808 | strain wtn01, hits give low values 0.0731
